Screening data (PubChem)
NS1 function inh: blocks influenza NS1 protein function; Potency, µM (titrated, usually from 46.1 µM); actives 0.4% (n = 270,000); AID 2326; calls by dose curve; further: actives are rising curves; nearly all actives have a fitted effect of over 50% in size
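Recovery from NS1-induced slow growth read by OD600 in budding yeast switched to galactose assay medium (pH 6.0, -URA) at 1:100 dilution. Compound 23 nl per well; the matching strain lacking NS1 serves as control.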
Shiga inhibitor: Shiga toxin inhibition; Vero cells, Shiga toxin protein synthesis inhibition reporter; inhibition, % at 38.7 µM; actives 9.2% (n = 290,000); AID 2315; in the data active means inhibition mostly above about 28%, no sharp cut-off; inactive means mostly below about 43%
Pf growth 96h: inhibits malaria parasite growth, 96 h | P. falciparum luciferase reporter growth, 96 h | Potency, µM (top dose mostly 28.7 µM), usual class: inhibitors | actives 6.9% (n = 320,000)
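Parasite growth measured via integrated firefly luciferase reporter in P. falciparum. Infected erythrocytes at 2% hematocrit, 0.05% parasitemia final were treated 96 hours at 37 C under 5% CO2, and luminescence was read.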
Cycloheximide cs: counter-screen hit for Shiga toxin inhibitors, cycloheximide. cell reporter, cycloheximide protein synthesis inhibition counterscreen. max response, %. AID 2314. actives 12% (n = 300,000); in the data active means max response mostly above about 13%, no sharp cut-off; inactive means mostly below about 14%; further: read at 38.3 µM for the half of the compounds with a filed dose
Sm TGR block: blocks Schistosoma mansoni thioredoxin glutathione reductase; Q962Y6; purified TGR, DTNB reduction, TNB absorbance 405 nm; Potency, µM (series often up to 114 µM), most hits filed as inhibitors; actives 3% (n = 360,000); AID 485364; further: nearly all actives have a fitted effect of over 60% in size
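First, TGR (20 nM dispensed) and NADPH were mixed with compound. Second, a 15 min room-temperature incubation followed. Third, further NADPH and then DTNB were added to start the reaction. Finally, TNB absorbance was monitored kinetically.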
Pf growth 48h: inhibits P. falciparum growth in the first generation, 48 h; actives 5.9% (n = 310,000); P. falciparum luciferase growth in erythrocytes, 48 h; AID 504832; Potency, µM (series often up to 28.7 µM), hits mostly inhibitors
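In quantitative HTS format, infected erythrocytes bearing luciferase-reporter parasites were treated for a single generation at 37 C. Luminescence after adding detection reagent served as the growth measure.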
Numbers stand for hits; – = inactive; ? = inconclusive; · = not tested or not shown; [ ] = another dose, or the depositor's remark. The list is not random: actives were taken first. Their share in the collection is about 21%. Unless noted, the call rests on the fitted dose curve; in most records, active means well fitted curve in the direction sought with a large enough effect; inconclusive means small, poorly fitted or top-dose-only effect, or another doubt; inactive means no such curve, though single readings can be large; an effect the other way counts as inactive or inconclusive.

SMILES | NS1 function inh | Shiga inhibitor | Pf growth 96h | Cycloheximide cs | Sm TGR block | Pf growth 48h
CC1CCC/C(=C\Nc2ccc(O)cc2)C1=O (configuration not stated) | – | 80.5 | – | 52.2 | 39.8µM | –
O=c1nc(-c2ccccc2)c2cc(Br)ccc2[nH]1 | – | – | – | – | – | –
Cc1nn(C)cc1/C=N/NC(=O)c1ccco1 | – | 82.4 | – | 38.2 | – | –
CCn1c(NCc2cc(OC)ccc2OC)nc2ccccc21 | – | 69 | – | 30 | – | ?
O=C(NC(=S)N1CCc2ccccc21)c1ccc(Br)o1 | – | – | ? | – | – | ?
O=C(Nc1ccc(N2CCCCC2)cc1)c1cccnc1Cl | – | 72 | ? | 33 | – | ·
C=CCc1ccc(O)c(-c2cc(CC=C)ccc2O)c1 | – | – | 3.7µM | – | 56µM | ?
N#C/C(=C\c1ccc(N2CCOCC2)o1)C(=O)Nc1ccc(O)cc1 | – | 68 | – | 31 | · | ?
CCOC(=O)N1CCN(C(=O)C2CCCN(S(=O)(=O)c3cc(C)ccc3OC)C2)CC1 (configuration not stated) | – | – | · | – | – | ?
CCCCC[C@]12Cc3cc(OC)c(OC)cc3[C@H](O1)c1c(cc(C)oc1=O)O2 | – | – | ? | – | –[22.9 µM] | –[5.75 µM]
O=C(NNC(=S)NC(=O)c1ccccc1)c1ccc(O)cc1 | – | – | ? | – | – | ·
Cc1cc(C)c(-c2csc(-c3cc4ccccc4oc3=O)n2)cc1C | · | · | · | · | – | ·
CCc1ccc(Nc2nc(N)nc(CSc3nc4ccccc4s3)n2)cc1 | – | 49.1 | – | – | – | –
O=C(Nc1cccnc1)c1ccc(N2CCOCC2)c([N+](=O)[O-])c1 | – | – | ? | – | – | –
O=C(COc1ccccc1)Nc1cccc(-c2nc3ccccc3[nH]2)c1 | – | – | – | 22 | – | –
O=C(c1ccc2c(c1)N(Cc1ccc(F)cc1)CCS2)N1CCN(c2ccccc2)CC1 | · | · | · | · | – | ·
COC(=O)c1cc(C(=O)c2cc(F)ccc2O)cn2c(=O)c3c(C)c(C)sc3nc12 | – | – | 2.62µM | – | ? | 2.08µM
Cc1cccn2cc(-c3cccc(NC(=O)c4cccs4)c3)nc12 | – | 70.9 | – | 32.3 | – | –
COc1ccc(N2Cc3ccc(C(=O)N/N=C\c4ccc(O)cc4O)cc3C2)cc1 | – | – | ? | – | 28µM | –
CCN1C(=O)S/C(=C\c2ccc(N3CCOCC3)cc2C)C1=O | – | 133.3 | – | 27.2 | – | –
CN(Cc1cccnc1)C(=O)c1cc(S(=O)(=O)Nc2ccccc2F)ccc1Cl | · | · | – | · | – | –
O=C(OCC(=O)N1CCN(C(=O)c2ccco2)CC1)c1ccccc1O | – | 32 | – | – | – | ·
COc1cc(OC)c(C2=NOC(C(=O)Nc3c(C)nn(CC(=O)N4CCCC4)c3C)C2)cc1Cl (configuration not stated) | – | – | 5.9µM | – | – | –
O=C(O)CNS(=O)(=O)c1ccc2c(c1)CCCC2 | · | – | – | – | – | –
Cc1[nH][nH]c(=O)c1C(c1ccc(-c2cccc(C(=O)O)c2)o1)c1c(C)[nH][nH]c1=O | – | 74 | – | 58 | ? | –
Cc1cc(/C=C(/C#N)c2nc3ccccc3[nH]2)c(C)n1-c1cccc([N+](=O)[O-])c1 | – | 37 | 2.3µM | 32 | – | ·
Cc1ccc([N+](=O)[O-])cc1NC(=O)c1cccnc1 | – | – | 10.4µM | – | – | –
O=[N+]([O-])c1cccc(-c2cn3ccccc3n2)c1 | – | – | – | – | – | –
Cn1cc(/C=C(\C#N)C(=O)Nc2ncc(Cc3cccc(Cl)c3)s2)c2ccccc21 | – | – | ? | – | – | –
